Shown is part of a subset that was picked to be rich in hits.
DUSP3 inh: VHR1 (DUSP3) phosphatase inhibition; P51452; recombinant VHR phosphatase, colorimetric substrate read-out; inhibition, % at 20 µM; actives 0.7% (n = 50,000); AID 1992; in the data active = inhibition above about 60%
Target sequence (P51452 whole entry, looked up): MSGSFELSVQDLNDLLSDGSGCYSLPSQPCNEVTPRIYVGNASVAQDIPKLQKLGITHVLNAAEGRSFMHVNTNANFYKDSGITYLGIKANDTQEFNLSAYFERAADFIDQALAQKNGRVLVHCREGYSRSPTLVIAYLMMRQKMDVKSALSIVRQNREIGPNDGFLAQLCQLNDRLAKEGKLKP
Active calls of the source: *.

SMILES	DUSP3 inh
Cc1cc(C)c(NC(=O)C2C3CCC4C(CCC32)C4(Cl)Cl)c(C)c1 (stereo not drawn)	103*
O=C1NN(c2ccccc2)C(=O)/C1=C\C=C\c1ccccc1	-68
O=C1c2cccc3c4ccccc4n(c23)C(=O)C1(O)O	90*
CC(C)=CC(=O)CC(O)(c1ccccc1)C(F)(F)F (stereo not drawn)	7
O=C(O)C(Cc1ccccc1)N1C(=O)/C(=C/c2ccc(Cl)cc2Cl)SC1=S (stereo not drawn)	83*
CCN(CC)S(=O)(=O)c1ccc(NC(=S)Nc2ccccc2)cc1	-7
COc1ccccc1N1C(=O)NC(=O)/C(=C\c2cc3ccccc3n2C)C1=O	36
CCC(=O)N1c2ccccc2NC2=C(C(=O)CC(c3ccccc3)C2)C1c1ccc([N+](=O)[O-])cc1 (stereo not drawn)	10
COc1ccc(C(=O)N/C(=C\c2ccc(-c3cccc(Cl)c3)o2)C(=O)NCCCN2CCOCC2)cc1	-10
CCCCOC(=O)c1ccc(NC(C)=O)cc1	-14
O=C(Nc1cccc(NC(=O)c2ccc3ccccc3c2)c1)c1cccc(Cl)c1	-8
COc1ccc(/C(O)=C/C(=O)C(F)(F)F)cc1	-5
COc1ccc(C2CC(=O)Nc3c2cc(Br)c2ccccc32)c(OC)c1 (stereo not drawn)	112*
COc1ccc(OC)c(NC(=S)NC(NC(=O)Cc2ccccc2)C(Cl)(Cl)Cl)c1 (stereo not drawn)	0
CCOC(=O)c1ccc(N2C(=O)C=CC2=O)cc1	49
COc1ccccc1-n1cnc2cc(NC(C)=O)ccc21	-6
CCN1C(=O)/C(=C/c2cccc(OC)c2OC)C(=O)NC1=S	24
Cc1cc(C)c2nc3s/c(=C\c4ccccc4)c(=O)n3c2c1	-20
O=C1C2C3C=CC(C2C(=O)N1C1CCCCC1)C1C(=O)N(C2CCCCC2)C(=O)C31 (stereo not drawn)	106*
Cc1c(Cl)cccc1N=C1NC(=O)/C(=C/c2ccc3c(c2)OCO3)S1	24
Nc1nc(SCc2ccc(Cl)cc2)nc2sc3c(c12)CCN(Cc1ccccc1)C3	4
COC(=O)c1ccc(/C=N/N=C(N)N)cc1	-3
Cc1nc(N)sc1-c1csc(Nc2ccc(S(N)(=O)=O)cc2)n1	26
COc1ccc(OC)c(NC(=O)c2ccc(C)c(C)c2)c1	6
Cc1cc(=O)oc2cc(OCC(=O)Nc3sc4c(c3C(N)=O)CCC4)ccc12	78*
SMILES	DUSP3 inh
O=C(Nc1ccccc1)Nc1nc(C(c2ccccc2)c2ccccc2)cs1	88*
Cc1ccc(-c2ccccc2)n1-c1ccc(O)c(C(=O)O)c1	99*
CCc1cc(C)cc(OCCOc2cccc(C=C3C(=O)NC(=S)NC3=O)c2)c1	20
NC1=NC(=O)/C(=C/c2cc(Br)ccc2OCc2ccccc2)S1	13
Cc1cccc(C(=O)Nc2c(C(=O)N(C)C)cnn2-c2ccccc2)c1	70*
Cc1cc([N+](=O)[O-])ccc1NCc1cccc(C(F)(F)F)c1	-20
CCOC(=O)c1c(-c2ccc(-c3ccccc3)cc2)csc1N	5
O=C(/C=C/c1ccc(-c2ccccc2[N+](=O)[O-])o1)Nc1ccc(O)c(-c2nc3ccccc3o2)c1	-10
CCCOC(=O)c1ccc(NC(=O)CCC)cc1	111*
Cc1cc(C(=O)N/N=C/c2ccc(-c3cccc(C(=O)O)c3)o2)n[nH]1	16
Cc1ccc(C(=O)Nc2sc3c(c2C(=O)N2CCCCCC2)CCC(C)C3)cc1 (stereo not drawn)	3
CCOc1ccc(Nc2nc(-c3sc(NC(=O)CC)nc3C)cs2)cc1	4
COc1ccc(OC)c(/C=C2\SC(=N)N(c3ccc(F)cc3)C2=O)c1	-5
O=C(c1ccncc1)N1CCN(Cc2ccccn2)CC1	-4
COC(=O)c1c(-c2ccc(Cl)cc2)csc1N	81
O=C(NCCN1CCOCC1)C(c1ccccc1)c1ccccc1	-19
C/C(=N\NC(=O)c1ccc(C(C)(C)C)cc1)c1ccc(C)o1	-28
CC(=O)c1ccc(-n2c(C)ccc2C)cc1	11
CCOC(=O)C1=NNC2C(=O)N(c3cc(OC)ccc3OC)C(=O)C12 (stereo not drawn)	-3
O=C(O)C(Cc1ccccc1)N1C(=O)/C(=C/c2ccc(F)cc2)SC1=S (stereo not drawn)	-39
CCOC(=O)c1sc(NC(=O)c2ccccc2C)nc1C	-10
CCC1=NN2C(=N)/C(=C/c3ccc(-c4ccc(F)c(Cl)c4)o3)C(=O)N=C2S1	-34
CCOc1ccc2cc(S(=O)(=O)n3ccnc3)ccc2c1	-14
O=C(NC(O)C(Cl)(Cl)Cl)c1ccc([N+](=O)[O-])cc1 (stereo not drawn)	-7
CCOc1cc(C2Nc3cc(C)c(C)cc3NC3=C2C(=O)CC(C)(C)C3)cc([N+](=O)[O-])c1O (stereo not drawn)	118*
SMILES	DUSP3 inh
C=CCN1C(=O)/C(=C\c2ccc(OC(=O)c3ccc([N+](=O)[O-])cc3)c(OC)c2)SC1=S	10
Cc1cccc(NC(=O)C2C3C=CC(C4CC34)C2C(=O)O)c1C (stereo not drawn)	100*
O=C(Nc1ccc(I)cc1Cl)c1cccc(OCc2ccccc2)c1	2
O=C(O)C1C2CC/C=C\CC/C=C/CCC21 (stereo not drawn)	18
CCCC1=NN2C(=N)/C(=C/c3ccc(OCc4ccccc4Cl)cc3)C(=O)N=C2S1	3
CC(C)=C1C(=O)NN(c2cccc(Br)c2)C1=O	81*
CCCC1=NN2C(=N)/C(=C/c3ccc4c(c3)OCO4)C(=O)N=C2S1	105*
COc1ccccc1OCCOc1c(Cl)cc(/C=N/n2cnnc2)cc1OC	2
COc1cc(/C=c2/sc3nc4c(Br)c(C)c(C)cc4n3c2=O)ccc1OCC(=O)O	8
CCOC(=O)c1c(-c2ccc(C)cc2)csc1NC(=O)CCCC(=O)O	-15
CC(=O)c1ccc(NC(=O)C2CCCCC2)cc1	-2
Cc1ccc(NC(=O)/C(=C\c2ccc([N+](=O)[O-])o2)NC(=O)c2ccccc2I)cc1	-14
Cc1ccc(N(CC(=O)NC2CCCC2)S(=O)(=O)c2ccc(F)cc2)cc1	-35
Cc1cc(/C=C2\C(=O)NC(=S)N(c3ccc(Cl)cc3)C2=O)c(C)n1C	5
C=CCc1cc(/C=C2\C(=O)NC(=O)N(c3ccc(C)cc3)C2=O)cc(OC)c1OCC(=O)OC	1
CCOC(=O)/C(N=Nc1cccc(C)c1C)=C(/C)O	-29
Cc1ccc(C(C)C)c(OCCOc2ccc(/C=N/n3cnnc3)cc2)c1	-17
COC(=O)c1c(-c2ccc(C(C)(C)C)cc2)csc1N	95*
COc1cc(/C(C)=N/N2CCN(Cc3cccc4ccccc34)CC2)ccc1O	-6
N#CC1=C(SCc2ccccc2)NC(=O)C(C#N)C12CCCCC2 (stereo not drawn)	-9
O=C(NC(=S)Nc1ccc2oc3ccccc3c2c1)c1ccccc1	7
CCCC1=NN2C(=N)/C(=C/c3ccc(-c4ccc(F)cc4)o3)C(=O)N=C2S1	109*
O=C1NC(=S)N(c2ccc(Br)cc2)C(=O)/C1=C/C=C/c1ccccc1	24
O=C(Oc1ccc2ccccc2c1)c1cc([N+](=O)[O-])ccc1Cl	-6
CCCC(=O)N/C(N)=N\c1nc(C)c2ccccc2n1	10
O=C(COc1ccc(Cl)cc1Cl)NCCCOCC(=O)Oc1ccc(Cl)cc1Cl	104*

Screening data deposited in PubChem BioAssay by Sanford-Burnham Center for Chemical Genomics.
